# HepG2 viability: kills HepG2 cells in TGF-b inhibitor counter-screen. HepG2 CAGA-GFP viability, ATP luminescence, 18 h. Potency, µM (top dose mostly 46.1 µM), inactives show at the highest dose activity change, negative = cytotoxicity, most hits filed as cytotoxic. 0.76% of 410,000 active
#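 CellTiter-Glo luminescence gave cytotoxicity after 18 hours at 37 degrees C. The cells were HepG2 CAGA-GFP in 1% FBS DMEM, stimulated with 500 pg/mL TGF-beta after compound addition. %Activity was normalised to no-cell wells (complete cell-killing) and DMSO (no toxicity), and curves were fitted and classified.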
# TGFb SMAD3 inh: blocks TGF-b signaling | HepG2 CAGA-GFP TGF-b/SMAD3 reporter, GFP fluorescence, 18 h; TGF-beta stimulated, 500 pg/mL final | 1.2% of 410,000 active | Potency, µM (titrated, usually from 46.1 µM), without a hit: at the highest dose activity, negative = inhibition, usual class: inhibitors; note: % is set by controls: 0 for no effect and ±100 for the full control effect; nearly all actives have a fitted effect of over 65% in size
#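 Per well, imaged GFP fluorescence of HEPG2 CAGA-GFP cells gives the signal; cells get compound, then TGF-beta (500 pg/mL final), 18 h at 37 degrees C; %Activity versus -TGF-beta and +DMSO controls.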
# DT40 TDP1 no CPT: qHTS for Inhibitors of human tyrosyl-DNA phosphodiesterase 1 (TDP1): qHTS in cells in absence of CPT. DT40 Tdp1-/- hTDP1 cells, no CPT, ATP luminescence, 48 h. Potency, µM (doses to about 46.2 µM), for inactives: at the highest dose activity change, negative = growth inhibition, usual class: inhibitors. 15% of 420,000 active. AID 686978, 2013; note: % is set by controls: 0 for no effect and ±100 for the full control effect; nearly all actives have a fitted effect of over 55% in size
#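 Stably hTDP1-transfected Tdp1-null chicken DT40 cells were treated with library compounds minus camptothecin and grown for at least 48 hr at 37 °C, after which cellular ATP was quantified by luminescence.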
# HT1080 IDH1KD tx: HT-1080 IDH1 knockdown cell toxicity (counter line); HT-1080 IDH1 knockdown viability, ATP luminescence, 48 h; Potency, µM (top dose mostly 46.1 µM), inactives show at the top dose activity, negative = toxicity, hits mostly cytotoxic; 2% of 360,000 active; AID 686971;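 note: 0% = DMSO wells and -100% = cell-free medium wells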
#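 After a 2 h attachment period, IDH1KD HT-1080 cells took pin-transferred compound for 48 h at 37 °C; ATP-based luminescence after 10 min room-temperature reagent incubation reported viability.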
# HT1080NT lethal: kills 2HG-producing HT-1080-NT fibrosarcoma cells. HT-1080-NT fibrosarcoma viability, CellTiter-Glo ATP luminescence, 48 h. Potency, µM (top dose mostly 46.1 µM), for the others: at the top dose activity, negative = less viability, hits mostly cytotoxic. 1.6% of 360,000 active. AID 686970;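 note: NT is the 2HG producing partner of a matched IDH1 knockdown line; 0% = DMSO-treated cells and -100% = media-only wells without cells; nearly all actives have a fitted effect of over 55% in size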
#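 Fibrosarcoma NT cells, 750 per well in 5% FBS RPMI, were exposed to compound for 48 hours. Viability: CellTiter-Glo luminescence.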
# DT40 TDP1 CPT: growth inhibition of DT40 Tdp1-/-;hTDP1 cells with camptothecin (screen for TDP1 inhibitors); AID 686979; 12% of 420,000 active; Potency, µM (top dose mostly 46.2 µM), inactives show at the highest dose activity change, negative = growth inhibition, actives largely listed as inhibitors; chicken DT40 Tdp1-/-;hTDP1 cells + 20 nM CPT, ATP luminescence, 48 h; note: % is set by controls: 0 for no effect and ±100 for the full control effect; nearly all actives have a fitted effect of over 55% in size
#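 Chicken DT40 Tdp1-/- cells complemented with human TDP1, 400 cells/well, exposed to compounds plus 20 nM camptothecin for at least 48 h at 37 C; viability read as ATP content by CellTiter-Glo luminescence.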
# * = called active by the depositor; ? = inconclusive; · = no result given. Most compounds without a hit are left out; they make up all but 17% or so of the library. Calls come from the whole dose curve; as a rule, active = well fitted curve in the direction sought with a large enough effect; inconclusive = small, poorly fitted or top-dose-only effect, or another doubt; inactive = no such curve, though single readings can be large; an effect the other way counts as inactive or inconclusive. Potency is the fitted concentration of half-maximal effect.
SMILES,HepG2 viability,TGFb SMAD3 inh,DT40 TDP1 no CPT,HT1080 IDH1KD tx,HT1080NT lethal,DT40 TDP1 CPT
COc1ccc(F)cc1-c1cc(C(=O)NC2CCCCC2)[nH]n1,-6%,9%,-11%,21%,?,-9%
COC(=O)c1ccc2nc(-c3cccc(Br)c3)c(Cc3ccsc3)n2c1,2%,?,?,-24%,-11%,?
CCOC(=O)N1CCC(NC(=O)c2cc3c(-c4ccc(OC)c(OC)c4)nn(C)c3s2)CC1,-2%,0%,21µM*,-1%,-5%,?
Cc1c(N)cccc1Cl,-12%,0%,6%,·,·,7%
CN1CCN(c2ccc3sc(-n4ccc5ccccc54)nc3c2)CC1,-73%,?,13µM*,?,?,16µM*
CCn1c(SCc2nc3sc(C(=O)O)c(C)c3c(=O)[nH]2)nnc1-c1ccc(Cl)cc1,-26%,-30%,11%,3%,4%,-2%
COc1ccc(CCNC(=O)COC(=O)/C=C/c2cc(OC)c(OC)c(OC)c2)cc1OC,12%,5%,?,2%,12%,?
OCc1ccc2c(c1)c(-c1ccc3c(c1)OCCO3)c(-c1ccccc1)n2-c1ccccc1,-8%,20µM*,23µM*,-18%,?,18µM*
CCCn1nc(NC(=O)c2cccc(Cl)c2)c2cc3cccc(C)c3nc21,51%,46%,-13%,·,·,?
CCOC(=O)CSc1nc2ccccc2c(=O)n1C1CCCC1,-2%,-6%,-15%,4%,10%,-5%
O=Cc1ccc(/C=C2\C=Cc3ccccc32)cc1,-62%,3.5µM*,6.3µM*,·,·,5.6µM*
COc1ccc2c(c1)CCc1c(C(=O)Nc3cc(OC)c(Cl)cc3OC)noc1-2,-18%,0%,?,·,·,-5%
CCOC(CNc1ncnc2sc(-c3ccccc3)cc12)OCC,-14%,-11%,-29%,-2%,-3%,?
Cc1cc(/C=C/c2nc3ccccc3s2)ccc1N(C)C,-34%,?,1µM*,·,·,1.4µM*
CC(=O)c1ccc(C(=O)N(CCCN(C)C)c2nc3c(C)c(C)ccc3s2)cc1,-57%,?,23µM*,·,·,18µM*
Nc1ccc(O)cc1C(=O)OCC(=O)c1ccc(C2CCCCC2)cc1,-57%,-28%,21µM*,?,-15%,?
O=C(c1cccc(F)c1)N1CCN(c2cccc(C(F)(F)F)c2)CC1,-7%,-8%,?,-13%,-5%,?

# Screening data as filed in PubChem.
